# PubChem BioAssay AID1159580 (chemical genetic matrix, 2015)
# In all, about 5,500 compounds went through this assay and about 2,000 (36%) were called active. About 18% were inconclusive and are not listed. Some of the results follow. Unmarked numbers belong to inactive results. Cut-off read from the data, not from the text of the source: active = normalized growth mostly below about 0.91 (no sharp cut-off); inconclusive = no clear call, values can overlap the other calls; inactive = mostly above about 0.92.
# Test: chemical genetic growth profiling, strain panel (AID 1159580);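 note: tested at 20 µM; growth read once vehicle control cultures reached saturation at 30 °C; 1 = growth at the plate median or of vehicle wells; lower values mean less growth of the strain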
# Conditions: growth OD
compound,measurement,setting,value
Oc1c(Cl)c(Cl)c(Cl)c(Cl)c1Cl,normalized growth,"S. cerevisiae deletion strains, locus YKL190W, strain CNB1, hits give low values",0.811 (active)
same,normalized growth,"S. cerevisiae deletion strains, locus YKR001C, strain vps1, hits give low values",0.3 (active)
same,normalized growth,"S. cerevisiae deletion strains, locus YLR039C, strain RIC1, hits give low values",0.332 (active)
same,normalized growth,"S. cerevisiae deletion strains, locus YLR058C, strain SHM2, hits give low values",0.801 (active)
same,normalized growth,"S. cerevisiae deletion strains, locus YLR102C, strain apc9, hits give low values",0.739 (active)
same,normalized growth,"S. cerevisiae deletion strains, locus YLR113W, strain HOG1, hits give low values",0.16 (active)
same,normalized growth,"S. cerevisiae deletion strains, locus YLR262C, strain YPT6, hits give low values",0.365 (active)
same,normalized growth,"S. cerevisiae deletion strains, locus YLR268W, strain sec22, hits give low values",0.718 (active)
same,normalized growth,"S. cerevisiae deletion strains, locus YLR330W, strain CHS5, hits give low values",0.778 (active)
same,normalized growth,"S. cerevisiae deletion strains, locus YLR342W, strain FKS1 (second series), hits give low values",0.743 (active)
same,normalized growth,"S. cerevisiae deletion strains, locus YLR371W, strain rom2, hits give low values",0.79 (active)
same,normalized growth,"S. cerevisiae deletion strains, locus YLR418C, strain cdc73, hits give low values",0.41 (active)
same,normalized growth,"S. cerevisiae deletion strains, locus YML016C, strain PPZ1, hits give low values",0.831 (active)
same,normalized growth,"S. cerevisiae deletion strains, locus YML032C, strain rad52, hits give low values",0.709 (active)
same,normalized growth,"S. cerevisiae deletion strains, locus YML124C, strain tub3, hits give low values",0.739 (active)
same,normalized growth,"S. cerevisiae deletion strains, locus YMR078C, strain ctf18, hits give low values",0.554 (active)
same,normalized growth,"S. cerevisiae deletion strains, locus YMR223W, strain ubp8, hits give low values",0.73 (active)
same,normalized growth,"S. cerevisiae deletion strains, locus YMR263W, strain SAP30, hits give low values",0.773 (active)
same,normalized growth,"S. cerevisiae deletion strains, locus YMR307W, strain GAS1, hits give low values",0.391 (active)
same,normalized growth,"S. cerevisiae deletion strains, locus YNL067W, strain RPL9B, hits give low values",0.791 (active)
same,normalized growth,"S. cerevisiae deletion strains, locus YNL128W, strain TEP1, hits give low values",0.878
same,normalized growth,"S. cerevisiae deletion strains, locus YNL153C, strain GIM3, hits give low values",0.85 (active)
same,normalized growth,"S. cerevisiae deletion strains, locus YNL183C, strain NPR1, hits give low values",-0.00166 (active)
same,normalized growth,"S. cerevisiae deletion strains, locus YNL233W, strain BNI4, hits give low values",0.782 (active)
same,normalized growth,"S. cerevisiae deletion strains, locus YNL250W, strain rad50, hits give low values",0.585 (active)
same,normalized growth,"S. cerevisiae deletion strains, locus YNL271C, strain bni1, hits give low values",0.7 (active)
same,normalized growth,"S. cerevisiae deletion strains, locus YNL298W, strain CLA4, hits give low values",0.679 (active)
same,normalized growth,"S. cerevisiae deletion strains, locus YNL307C, strain MCK1, hits give low values",0.226 (active)
same,normalized growth,"S. cerevisiae deletion strains, locus YNL322C, strain KRE1, hits give low values",0.826 (active)
same,normalized growth,"S. cerevisiae deletion strains, locus YNR052C, strain pop2, hits give low values",0.802 (active)
same,normalized growth,"S. cerevisiae deletion strains, locus YOL006C, strain TOP1, hits give low values",0.739
same,normalized growth,"S. cerevisiae deletion strains, locus YOL012C, strain htz1",0.527
same,normalized growth,"S. cerevisiae deletion strains, locus YOL147C, strain pex11, hits give low values",0.603 (active)
same,normalized growth,"S. cerevisiae deletion strains, locus YOR061W, strain CKA2, hits give low values",0.826 (active)
same,normalized growth,"S. cerevisiae deletion strains, locus YOR069W, strain VPS5, hits give low values",0.849 (active)
same,normalized growth,"S. cerevisiae deletion strains, locus YOR136W, strain idh2, hits give low values",0.828 (active)
same,normalized growth,"S. cerevisiae deletion strains, locus YOR144C, strain elg1, hits give low values",0.756 (active)
same,normalized growth,"S. cerevisiae deletion strains, locus YOR184W, strain ser1, hits give low values",0.584 (active)
same,normalized growth,"S. cerevisiae deletion strains, locus YOR231W, strain MKK1, hits give low values",0.106 (active)
same,normalized growth,"S. cerevisiae deletion strains, locus YOR316C, strain cot1, hits give low values",0.688 (active)
same,normalized growth,"S. cerevisiae deletion strains, locus YPL055C, strain LGE1, hits give low values",0.732 (active)
same,normalized growth,"S. cerevisiae deletion strains, locus YPL241C, strain CIN2, hits give low values",0.819 (active)
same,normalized growth,"S. cerevisiae deletion strains, locus YPL256C, strain CLN2, hits give low values",0.113 (active)
same,normalized growth,"S. cerevisiae deletion strains, locus YPR119W, strain clb2, hits give low values",0.691 (active)
same,normalized growth,"S. cerevisiae deletion strains, locus YPR141C, strain kar3, hits give low values",0.724 (active)
same,normalized growth,"S. cerevisiae deletion strains, locus YPR163C, strain tif3, hits give low values",0.562 (active)
same,normalized growth,"S. cerevisiae deletion strains, locus YPR167C, strain met16, hits give low values",0.731 (active)
same,normalized growth,"S. cerevisiae deletion strains, strain wtn01, hits give low values",0.732 (active)
same,normalized growth,"S. cerevisiae strains, strain wild type, hits give low values",0.809 (active)
